Results taken from PubChem BioAssay (Tox21).
Where “and” joins values, the source holds several entries; their conditions need not be identical. Equal values may be shown once. Inconclusive results are not listed. Entries that show only a call come without a potency. The source holds several records for some structures; these can differ, active in one and inactive in another. Calls of active or inactive are those of the source. Calls follow the shape of the dose curve; as a rule, active = well fitted curve in the direction sought with a large enough effect in the repeat runs; inconclusive = weak or mixed curves; inactive = no such curve, though single readings can be large; an effect the other way counts as inactive or inconclusive.

Tests used:
[1] = qHTS RealTime-Glo MT Cell Viability Assay in HEK293 cells - 0 hour (AID 1224880); also: top concentration of the series differs between compounds; nearly all actives have a fitted effect of over 45% in size
In short: (§1)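 600 HEK293 cells per well, dispensed already mixed with RealTime-Glo MT reagents. Compound dosing came 5 h later. The same wells were read for luminescence at 0, 8, 16, 24, 32 and 40 h of exposure at 37 C.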

[2] = A CellTox Green Cytotoxicity Assay to monitor cytotoxicity in HEK293 cells - 32 hour (AID 1224881); also: nearly all actives have a fitted effect of over 40% in size; also: potency is read from the fitted curve at half-maximal effect
In short: (§2)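 Dead-cell fluorescence measured kinetically: asymmetric cyanine dye, HEK293, 600 cells/well, 5 h settle, 23 nL cpd/DMSO, 37 C, reads 0–40 h every 8 h.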

[3] = A CellTox Green Cytotoxicity Assay to monitor cytotoxicity in HepG2 cells - 0 hour (AID 1224882); also: nearly all actives have a fitted effect of over 35% in size; also: potency is read from the fitted curve at half-maximal effect
In short: (§3)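 First, HepG2 cells (600/well) mixed with reagent were plated; second, after 5 h at 37 C they received compounds via pintool; third, fluorescence was measured at 0 h through 40 h at 8 h intervals.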

[4] = A CellTox Green Cytotoxicity Assay to monitor cytotoxicity in HepG2 cells - 32 hour (AID 1224883); also: nearly all actives have a fitted effect of over 50% in size; also: potency is read from the fitted curve at half-maximal effect
In short: as §3

[5] = A CellTox Green Cytotoxicity Assay to monitor cytotoxicity in HEK293 cells - 8 hour (AID 1224884); also: nearly all actives have a fitted effect of over 35% in size; also: potency is read from the fitted curve at half-maximal effect
In short: as §2

[6] = qHTS RealTime-Glo MT Cell Viability Assay in HepG2 cells - 16 hour (AID 1224885); also: nearly all actives have a fitted effect of over 50% in size; also: potency is read from the fitted curve at half-maximal effect
In short: (§4)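 Viability was tracked continuously by NanoLuc luminescence from prosubstrate reduced by living HepG2 cells, at successive time points over 40 h of compound exposure. Cells with reagent were preincubated 5 h at 37 °C before compound addition.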

[7] = qHTS RealTime-Glo MT Cell Viability Assay in HEK293 cells - 24 hour (AID 1224886); also: nearly all actives have a fitted effect of over 50% in size; also: potency is read from the fitted curve at half-maximal effect
In short: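 Viability tracked continuously by luminescence as live cells reduce a prosubstrate for NanoLuc; HEK293 cells preincubated 5 h, compound-treated at 37 C, and read at 0, 8, 16, 24, 32 and 40 h.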

[8] = qHTS RealTime-Glo MT Cell Viability Assay in HEK293 cells - 8 hour (AID 1224887); also: nearly all actives have a fitted effect of over 50% in size; also: potency is read from the fitted curve at half-maximal effect
In short: as §1

[9] = A CellTox Green Cytotoxicity Assay to monitor cytotoxicity in HEK293 cells - 16 hour (AID 1224888); also: nearly all actives have a fitted effect of over 35% in size; also: potency is read from the fitted curve at half-maximal effect
In short: as §2

[10] = qHTS RealTime-Glo MT Cell Viability Assay in HepG2 cells - 0 hour (AID 1224889); also: nearly all actives have a fitted effect of over 50% in size; also: potency is read from the fitted curve at half-maximal effect
In short: as §4

SMILES	Potency [1]	Potency [2]	Potency [3]	Potency [4]	Potency [5]	Potency [6]	Potency [7]	Potency [8]	Potency [9]	Potency [10]
O=S(=O)(O)c1ccc(O)cc1	inactive	inactive	inactive	inactive	inactive	inactive	inactive	inactive	inactive	inactive
CCCCC(CC)COCC1CO1 (stereo not drawn)	inactive	inactive	inactive	inactive	inactive	inactive	inactive	inactive	inactive	inactive
C[C@]12CCC(=O)C=C1CC[C@@H]1[C@@H]2C(=O)C[C@@]2(C)[C@H]1CC[C@]2(O)C(=O)CO	–	inactive	inactive	inactive	inactive	inactive	inactive	inactive	inactive	5.49 µM (active)
c1cc(N(CC2CO2)CC2CO2)ccc1OCC1CO1 (stereo not drawn)	inactive	inactive	inactive	inactive	inactive	inactive	–	inactive	inactive	inactive
C=C(C)C(=O)OCCOC(=O)C(=C)C	inactive	inactive	inactive	inactive	inactive	inactive	inactive	inactive	inactive	inactive
O=C(/C=C/C=C/c1ccc2c(c1)OCO2)N1CCCCC1	inactive	inactive	inactive	inactive	inactive	inactive	–	inactive	inactive	inactive
O=C(c1ccc(OCCN2CCCCC2)cc1)c1c(-c2ccc(O)cc2)sc2cc(O)ccc12	inactive	54.9 µM (active) and inactive	inactive	49 µM (active) and 54.9 µM (active)	inactive	inactive	19.5 µM (active)	21.9 µM (active)	–	inactive
C=C(C)C1CC=C(C)CC1 (stereo not drawn)	inactive	inactive	inactive	inactive	inactive	inactive	inactive	inactive	inactive	inactive
S=C(NC1CCCCC1)NC1CCCCC1	inactive	inactive	inactive	inactive	inactive	inactive	17 µM (active) and 21.9 µM (active)	–	inactive	inactive
O=C(/C=C/c1ccccc1)OCc1ccccc1	inactive	inactive	inactive	inactive	inactive	inactive	inactive	inactive	inactive	inactive
Cc1cccc([N+](=O)[O-])c1C	inactive	inactive	inactive	inactive	inactive	inactive	inactive	inactive	inactive	inactive
CCC(C)OC(=O)c1ccc(O)cc1 (stereo not drawn)	inactive	inactive	inactive	–	inactive	inactive	–	inactive	inactive	inactive
CN(C)CCC=C1c2ccccc2CCc2ccccc21	–	inactive	inactive	55 µM (active) and 43.6 µM (active) and 26.8 µM (active)	inactive	inactive	inactive	inactive	inactive	–
O=C1c2cccc(O)c2C(=O)c2c(O)cccc21	inactive	inactive	inactive	inactive	inactive	inactive	–	–	inactive	inactive
CCCCC(CC)COP(=O)(OCC(CC)CCCC)OCC(CC)CCCC (stereo not drawn)	inactive	inactive	inactive	inactive	inactive	inactive	inactive	inactive	inactive	inactive
CCC(C)c1ccccc1O (stereo not drawn)	inactive	38.6 µM (active)	inactive	48.6 µM (active)	inactive	inactive	inactive	inactive	–	inactive
CCCCc1oc2ccccc2c1C(=O)c1cc(I)c(OCCN(CC)CC)c(I)c1	inactive	44 µM (active)	inactive	34.9 µM (active) and 26.8 µM (active)	inactive	39.2 µM (active)	34.9 µM (active) and 23.9 µM (active)	–	–	inactive
O=C(Nc1ccc(Cl)cc1)Nc1ccc(Cl)c(Cl)c1	inactive	inactive	inactive	inactive	inactive	inactive	–	inactive	inactive	inactive
CC(C)Oc1ccc2c(=O)c(-c3ccccc3)coc2c1	inactive	inactive	inactive	inactive	inactive	inactive	12 µM (active)	–	inactive	inactive
Cn1cnc([N+](=O)[O-])c1Sc1ncnc2nc[nH]c12	inactive	30.7 µM (active) and inactive	inactive	54.5 µM (active) and inactive	inactive	inactive	–	inactive	inactive	inactive
CC1=CC2C3CC(C=C3C)C2C1 (stereo not drawn)	inactive	inactive and 38.9 µM (active)	inactive and 27.5 µM (active)	inactive and 24.5 µM (active)	inactive and 43.6 µM (active)	inactive	inactive	inactive	–	inactive

SMILES	Potency [1]	Potency [2]	Potency [3]	Potency [4]	Potency [5]	Potency [6]	Potency [7]	Potency [8]	Potency [9]	Potency [10]
OC1CCCCCCCCCCC1	inactive	inactive and 43.6 µM (active)	inactive and 27.5 µM (active)	44.1 µM (active) and 43.6 µM (active)	inactive and 43.6 µM (active)	inactive	inactive	inactive	–	inactive
O=CCCCC=O	inactive	inactive	inactive	–	inactive	inactive	42.1 µM (active) and inactive	inactive	inactive	inactive
c1ccncc1	–	inactive	inactive	inactive	inactive	inactive	inactive	inactive	inactive	inactive
C#C[C@]1(O)CC[C@H]2[C@@H]3CCc4cc(OC)ccc4[C@H]3CC[C@@]21C	inactive	–	inactive	23.9 µM (active)	inactive	inactive	34.7 µM (active) and 19 µM (active)	–	inactive	inactive
CN(C)CCN(Cc1cccs1)c1ccccn1	inactive	inactive	inactive	inactive	inactive	inactive	inactive	inactive	inactive	inactive
O=C1OC2(c3cc(Br)c(O)c(Br)c3Oc3c2cc(Br)c(O)c3Br)c2c(Cl)c(Cl)c(Cl)c(Cl)c21	–	4.91 µM (active) and 26.5 µM (active)	39 µM (active) and 26.5 µM (active)	3.1 µM (active) and 23.6 µM (active)	3.9 µM (active) and 23.6 µM (active)	inactive	inactive	inactive	2.76 µM (active) and 23.6 µM (active)	55 µM (active)
COc1cc([C@@H]2c3cc4c(cc3[C@H](O)[C@H]3COC(=O)[C@H]23)OCO4)cc(OC)c1OC	inactive	inactive	inactive	inactive	inactive	inactive	–	inactive	inactive	inactive
CC(C)CC(C)(O)C#CC(C)(O)CC(C)C (stereo not drawn)	inactive	inactive	inactive	inactive	inactive	inactive	inactive	inactive	inactive	inactive
C#C[C@]1(O)CC[C@H]2[C@@H]3CCC4=Cc5oncc5C[C@]4(C)[C@H]3CC[C@@]21C	–	49 µM (active)	inactive	inactive	inactive	–	–	–	inactive	–
Nc1ccccc1N	–	50.1 µM (active)	50.1 µM (active) and inactive	50.1 µM (active)	50.1 µM (active)	inactive	inactive	–	50.1 µM (active)	inactive
CC(=O)Oc1ccccc1C(=O)Nc1ncc([N+](=O)[O-])s1	inactive	inactive	inactive	inactive	inactive	inactive	–	inactive	inactive	inactive
COc1ccccc1/C=C/C=O	inactive	inactive	inactive	inactive	inactive	inactive	–	inactive	inactive	inactive
O=C(COc1ccc(Cl)cc1)N1CCN(Cc2ccc3c(c2)OCO3)CC1	inactive	inactive	inactive	inactive	inactive	inactive	38.9 µM (active)	38.9 µM (active) and inactive	inactive	inactive
COc1ccc(C(=O)CC(=O)c2ccc(C(C)(C)C)cc2)cc1	inactive	inactive	inactive and 75.6 nM (active)	inactive and 67.4 nM (active)	inactive	inactive	29.6 µM (active) and inactive	–	inactive	inactive
CC(=O)O[C@]1(C(C)=O)CC[C@H]2[C@@H]3C=C(Cl)C4=CC(=O)[C@@H]5C[C@@H]5[C@]4(C)[C@H]3CC[C@@]21C	inactive	inactive	inactive	inactive	inactive	–	21.9 µM (active)	inactive	inactive	inactive
COc1cccc2c1C(=O)c1c(O)c3c(c(O)c1C2=O)C[C@@](O)(C(=O)CO)C[C@@H]3O[C@H]1C[C@H](N)[C@H](O)[C@H](C)O1	inactive	inactive	inactive	inactive and 21.3 µM (active)	–	inactive	155 nM (active) and 301 nM (active)	inactive	inactive	inactive
OC[C@H]1O[C@@H]2O[C@H]3[C@H](O)[C@@H](O)[C@@H](O[C@H]4[C@H](O)[C@@H](O)[C@@H](O[C@H]5[C@H](O)[C@@H](O)[C@@H](O[C@H]6[C@H](O)[C@@H](O)[C@@H](O[C@H]7[C@H](O)[C@@H](O)[C@@H](O[C@H]8[C@H](O)[C@@H](O)[C@@H](O[C@H]1[C@H](O)[C@H]2O)O[C@@H]8CO)O[C@@H]7CO)O[C@@H]6CO)O[C@@H]5CO)O[C@@H]4CO)O[C@@H]3CO	inactive	inactive	inactive	inactive	inactive	inactive	inactive	inactive	inactive	inactive
Oc1ccc(O)cc1	inactive	inactive	inactive	inactive	inactive	inactive	–	inactive	inactive	inactive
CC(=O)C1(C)CC2=C(CCCC2(C)C)CC1C (stereo not drawn)	inactive	–	inactive	inactive	inactive	inactive	inactive	inactive	inactive	inactive
CNCCCC12CCC(c3ccccc31)c1ccccc12	–	49 µM (active)	inactive	34.7 µM (active) and 23.9 µM (active)	inactive	49 µM (active)	49 µM (active)	inactive	–	–
